Drawing on ChEMBL document CHEMBL3988442, “University of Dundee, Small-Polar-MMV Screening Library” (2021), this text covers Percent Effect for eleven compounds.

What all share (set-up): scale not given: direction of the effect not stated beside the values
For assay [1], the target named is Protein translocase subunit SecA (Escherichia coli (strain K12)) (UniProt P10408). Put plainly: Assay to Identify E. coli SecA ATPase Inhibitors. In kind it is functional. The note with it: 30 µM.
The target in assay [2] is T1, Ubiquitin-activating enzyme e1, putative (Leishmania donovani (strain BPK282A1)) (UniProt E9BSI1).
T1 sequence (whole entry): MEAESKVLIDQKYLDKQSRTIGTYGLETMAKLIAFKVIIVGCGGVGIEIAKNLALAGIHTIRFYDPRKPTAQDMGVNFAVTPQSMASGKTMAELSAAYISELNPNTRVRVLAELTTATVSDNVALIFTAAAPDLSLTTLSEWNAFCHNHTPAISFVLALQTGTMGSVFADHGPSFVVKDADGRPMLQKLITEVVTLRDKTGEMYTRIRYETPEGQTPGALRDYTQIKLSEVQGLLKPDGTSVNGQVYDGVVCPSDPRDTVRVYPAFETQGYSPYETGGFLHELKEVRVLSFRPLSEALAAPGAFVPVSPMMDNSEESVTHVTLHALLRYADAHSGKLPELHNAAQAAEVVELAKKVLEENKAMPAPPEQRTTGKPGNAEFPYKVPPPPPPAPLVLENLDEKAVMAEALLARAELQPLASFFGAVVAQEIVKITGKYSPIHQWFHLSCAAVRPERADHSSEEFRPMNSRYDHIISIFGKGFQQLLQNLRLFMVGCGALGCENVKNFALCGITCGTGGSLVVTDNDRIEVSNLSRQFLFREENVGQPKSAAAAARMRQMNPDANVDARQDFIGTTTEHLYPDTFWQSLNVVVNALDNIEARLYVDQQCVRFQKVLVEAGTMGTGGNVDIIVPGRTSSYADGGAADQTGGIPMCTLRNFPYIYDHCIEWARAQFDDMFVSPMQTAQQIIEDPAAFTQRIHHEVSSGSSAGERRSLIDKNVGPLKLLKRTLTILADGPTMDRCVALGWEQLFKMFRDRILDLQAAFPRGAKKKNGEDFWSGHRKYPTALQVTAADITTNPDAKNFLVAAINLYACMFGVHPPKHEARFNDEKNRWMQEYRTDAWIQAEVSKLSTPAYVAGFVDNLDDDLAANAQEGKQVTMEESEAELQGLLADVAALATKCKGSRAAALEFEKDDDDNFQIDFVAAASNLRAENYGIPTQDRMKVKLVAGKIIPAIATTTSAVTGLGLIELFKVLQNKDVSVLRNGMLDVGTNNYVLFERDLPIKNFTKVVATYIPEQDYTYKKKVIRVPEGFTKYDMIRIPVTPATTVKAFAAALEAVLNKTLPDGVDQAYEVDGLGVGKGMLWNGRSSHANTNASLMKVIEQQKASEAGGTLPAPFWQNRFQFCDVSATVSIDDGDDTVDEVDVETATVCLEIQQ
Put plainly: Leishmania donovani Ubiquitin Activating Enzyme (LdE1). The note with it: 30 µM. In kind it is functional.

Assay [3] deals with AMP-activated protein kinase, AMPK (Homo sapiens) (UniProt P54646+O43741+P54619+Q9UGJ0+Q9Y478+Q13131+Q9UGI9). Put plainly: AMP-dependent Kinase enzyme assay. An in vitro enzyme assay that detects ADP turnover that is directly proportional to AMPK activity. This uses naive AMPK that is activated during the assay with MK-8722. It is filed as functional. The note with it: 30 µM.

Assay [4] has as its target Sialic acid-binding Ig-like lectin 9 (Homo sapiens) (UniProt Q9Y336). The assay is described as follows: Hs-Siglec9 ALPHAscreen SOP 20170721. The note with it: 10 µM.
A further assay has as its system Trypanosoma cruzi. The assay is described as follows: Trypanosoma cruzi phosphomannomutase and mannose-1-phosphate guanylyltransferase assay. The note with it: 10 µM. It is filed as functional.
For assay [5], the target named is T2, Arginase-2, mitochondrial (Homo sapiens) (UniProt P78540).
T2 sequence (whole entry): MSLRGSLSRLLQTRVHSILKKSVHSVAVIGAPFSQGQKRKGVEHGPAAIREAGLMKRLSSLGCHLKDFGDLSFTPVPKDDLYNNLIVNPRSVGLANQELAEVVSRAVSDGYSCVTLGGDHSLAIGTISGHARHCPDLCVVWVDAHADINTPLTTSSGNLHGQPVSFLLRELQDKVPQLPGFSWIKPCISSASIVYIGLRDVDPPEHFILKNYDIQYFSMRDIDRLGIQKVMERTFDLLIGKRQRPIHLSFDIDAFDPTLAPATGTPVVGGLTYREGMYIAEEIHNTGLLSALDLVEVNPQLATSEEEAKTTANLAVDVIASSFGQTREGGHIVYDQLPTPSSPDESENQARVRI
The assay is described as follows: in vitro enzyme assay to detect the production of urea directly proportional to the activity of Arginase II. Also: in the data most compounds retested in dose-response had high values. It is filed as functional. The note with it: 33.3 µM.

The target in assay [6] is T3, Proteasome subunit beta (Trypanosoma cruzi) (UniProt O96673).
T3 sequence (whole entry): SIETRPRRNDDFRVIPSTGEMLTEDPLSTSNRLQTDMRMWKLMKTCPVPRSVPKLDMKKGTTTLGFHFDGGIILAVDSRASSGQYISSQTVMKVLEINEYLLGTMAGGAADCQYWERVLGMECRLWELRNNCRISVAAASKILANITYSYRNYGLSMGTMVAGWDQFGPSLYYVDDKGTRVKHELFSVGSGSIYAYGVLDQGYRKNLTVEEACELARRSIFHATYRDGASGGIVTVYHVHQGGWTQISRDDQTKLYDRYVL
Put plainly: Trypanosoma cruzi proteasome chymotrypsin-like activity (TcProtChymo) assay. Also: in the data most compounds retested in dose-response had high values. In kind it is functional. The note with it: 9.37 µM.

The species entered for a further assay is Homo sapiens. The assay is described as follows: To identify inhibition of the IFN signalling (Jak-Stat) pathway via expression of an eGFP reporter gene under the control of an IFN-stimulated response element (ISRE) containing MxA promoter. In kind it is functional. The note with it: 30 µM.
Assay [7] addresses T4, Tyrosyl-tRNA synthetase, putative (Trypanosoma cruzi (strain CL Brener)) (UniProt Q4DSP6).
T4 sequence (whole entry): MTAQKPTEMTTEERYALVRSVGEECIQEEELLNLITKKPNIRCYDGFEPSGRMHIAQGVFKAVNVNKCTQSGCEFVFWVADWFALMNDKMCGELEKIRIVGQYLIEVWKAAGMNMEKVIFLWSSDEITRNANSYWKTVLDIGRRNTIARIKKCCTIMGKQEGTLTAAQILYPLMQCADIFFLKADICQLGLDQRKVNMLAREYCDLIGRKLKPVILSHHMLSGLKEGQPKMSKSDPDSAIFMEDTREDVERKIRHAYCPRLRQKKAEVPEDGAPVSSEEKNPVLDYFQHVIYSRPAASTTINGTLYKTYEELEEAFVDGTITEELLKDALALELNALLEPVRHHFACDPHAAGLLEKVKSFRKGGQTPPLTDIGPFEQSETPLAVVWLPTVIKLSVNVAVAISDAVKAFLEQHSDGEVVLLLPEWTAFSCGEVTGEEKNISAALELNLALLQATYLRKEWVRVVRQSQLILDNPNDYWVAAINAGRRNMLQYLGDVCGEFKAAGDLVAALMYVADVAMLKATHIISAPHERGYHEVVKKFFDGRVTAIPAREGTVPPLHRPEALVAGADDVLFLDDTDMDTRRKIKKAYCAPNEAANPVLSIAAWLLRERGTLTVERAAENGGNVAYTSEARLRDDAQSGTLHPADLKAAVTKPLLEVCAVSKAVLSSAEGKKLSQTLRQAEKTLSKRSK
Put plainly: Trypanosoma cruzi tyrosyl tRNA synthetase (TcYRS) _High Tyrosine SOP. Also: in the data most compounds retested in dose-response had high values. The note with it: 30 µM. It is filed as functional.

For assay [8], the target named is T4, Tyrosyl-tRNA synthetase, putative (Trypanosoma cruzi (strain CL Brener)). Put plainly: Trypanosoma cruzi tyrosyl tRNA synthetase (TcYRS) SOP. In kind it is functional. The note with it: 30 µM.
The target in assay [9] is Chromo domain-containing protein 1 (Saccharomyces cerevisiae (strain ATCC 204508 / S288c) (Baker's yeast)) (UniProt P32657). The assay is described as follows: ScCHD-1 Enzyme Inhibition Assay. Also: in the data most compounds retested in dose-response had high values. In kind it is functional. The note with it: 30 µM.

For some of these results: Entries with a potency or affinity are not part of this list.

Sequence of Protein translocase subunit SecA (Escherichia coli (strain K12)) (P10408 whole entry): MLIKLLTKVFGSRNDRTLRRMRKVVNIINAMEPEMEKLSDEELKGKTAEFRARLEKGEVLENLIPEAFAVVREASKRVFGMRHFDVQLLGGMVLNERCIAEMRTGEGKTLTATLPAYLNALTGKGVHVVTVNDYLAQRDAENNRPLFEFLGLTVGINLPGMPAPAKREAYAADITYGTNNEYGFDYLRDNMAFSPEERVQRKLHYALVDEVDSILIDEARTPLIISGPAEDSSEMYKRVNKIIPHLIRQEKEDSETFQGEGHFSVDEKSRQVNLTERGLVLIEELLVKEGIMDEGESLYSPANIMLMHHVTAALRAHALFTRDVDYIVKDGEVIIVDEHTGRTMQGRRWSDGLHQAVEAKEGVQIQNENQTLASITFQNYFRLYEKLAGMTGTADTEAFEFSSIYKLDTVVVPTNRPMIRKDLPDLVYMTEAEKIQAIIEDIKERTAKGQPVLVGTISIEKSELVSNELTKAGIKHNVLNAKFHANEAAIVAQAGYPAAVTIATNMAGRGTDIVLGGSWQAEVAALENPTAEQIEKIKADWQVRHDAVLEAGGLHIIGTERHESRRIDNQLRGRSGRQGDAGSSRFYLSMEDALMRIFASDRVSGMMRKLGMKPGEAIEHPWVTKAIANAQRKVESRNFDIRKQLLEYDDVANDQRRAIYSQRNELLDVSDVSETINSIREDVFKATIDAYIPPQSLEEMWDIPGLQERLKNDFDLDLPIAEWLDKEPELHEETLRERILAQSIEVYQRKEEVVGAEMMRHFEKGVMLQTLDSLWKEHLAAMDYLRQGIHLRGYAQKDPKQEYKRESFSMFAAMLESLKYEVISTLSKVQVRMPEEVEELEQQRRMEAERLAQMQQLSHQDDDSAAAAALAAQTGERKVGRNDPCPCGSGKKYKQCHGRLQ
Sequence of Sialic acid-binding Ig-like lectin 9 (Homo sapiens) (Q9Y336 whole entry): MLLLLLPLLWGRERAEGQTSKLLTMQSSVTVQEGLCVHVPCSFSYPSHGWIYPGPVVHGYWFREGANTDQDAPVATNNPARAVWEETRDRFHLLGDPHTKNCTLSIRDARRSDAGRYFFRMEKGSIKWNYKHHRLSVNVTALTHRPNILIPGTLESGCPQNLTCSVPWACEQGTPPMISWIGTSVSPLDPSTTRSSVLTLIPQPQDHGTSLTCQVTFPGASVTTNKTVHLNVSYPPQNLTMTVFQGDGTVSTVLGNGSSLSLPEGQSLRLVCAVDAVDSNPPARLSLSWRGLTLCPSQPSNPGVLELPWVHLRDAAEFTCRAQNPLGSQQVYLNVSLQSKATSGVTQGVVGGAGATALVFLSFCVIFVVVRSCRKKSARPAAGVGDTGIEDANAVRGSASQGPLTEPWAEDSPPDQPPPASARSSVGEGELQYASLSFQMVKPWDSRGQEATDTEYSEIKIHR
Sequence of Chromo domain-containing protein 1 (Saccharomyces cerevisiae (strain ATCC 204508 / S288c) (Baker's yeast)) (P32657 whole entry, the tested form may be a part): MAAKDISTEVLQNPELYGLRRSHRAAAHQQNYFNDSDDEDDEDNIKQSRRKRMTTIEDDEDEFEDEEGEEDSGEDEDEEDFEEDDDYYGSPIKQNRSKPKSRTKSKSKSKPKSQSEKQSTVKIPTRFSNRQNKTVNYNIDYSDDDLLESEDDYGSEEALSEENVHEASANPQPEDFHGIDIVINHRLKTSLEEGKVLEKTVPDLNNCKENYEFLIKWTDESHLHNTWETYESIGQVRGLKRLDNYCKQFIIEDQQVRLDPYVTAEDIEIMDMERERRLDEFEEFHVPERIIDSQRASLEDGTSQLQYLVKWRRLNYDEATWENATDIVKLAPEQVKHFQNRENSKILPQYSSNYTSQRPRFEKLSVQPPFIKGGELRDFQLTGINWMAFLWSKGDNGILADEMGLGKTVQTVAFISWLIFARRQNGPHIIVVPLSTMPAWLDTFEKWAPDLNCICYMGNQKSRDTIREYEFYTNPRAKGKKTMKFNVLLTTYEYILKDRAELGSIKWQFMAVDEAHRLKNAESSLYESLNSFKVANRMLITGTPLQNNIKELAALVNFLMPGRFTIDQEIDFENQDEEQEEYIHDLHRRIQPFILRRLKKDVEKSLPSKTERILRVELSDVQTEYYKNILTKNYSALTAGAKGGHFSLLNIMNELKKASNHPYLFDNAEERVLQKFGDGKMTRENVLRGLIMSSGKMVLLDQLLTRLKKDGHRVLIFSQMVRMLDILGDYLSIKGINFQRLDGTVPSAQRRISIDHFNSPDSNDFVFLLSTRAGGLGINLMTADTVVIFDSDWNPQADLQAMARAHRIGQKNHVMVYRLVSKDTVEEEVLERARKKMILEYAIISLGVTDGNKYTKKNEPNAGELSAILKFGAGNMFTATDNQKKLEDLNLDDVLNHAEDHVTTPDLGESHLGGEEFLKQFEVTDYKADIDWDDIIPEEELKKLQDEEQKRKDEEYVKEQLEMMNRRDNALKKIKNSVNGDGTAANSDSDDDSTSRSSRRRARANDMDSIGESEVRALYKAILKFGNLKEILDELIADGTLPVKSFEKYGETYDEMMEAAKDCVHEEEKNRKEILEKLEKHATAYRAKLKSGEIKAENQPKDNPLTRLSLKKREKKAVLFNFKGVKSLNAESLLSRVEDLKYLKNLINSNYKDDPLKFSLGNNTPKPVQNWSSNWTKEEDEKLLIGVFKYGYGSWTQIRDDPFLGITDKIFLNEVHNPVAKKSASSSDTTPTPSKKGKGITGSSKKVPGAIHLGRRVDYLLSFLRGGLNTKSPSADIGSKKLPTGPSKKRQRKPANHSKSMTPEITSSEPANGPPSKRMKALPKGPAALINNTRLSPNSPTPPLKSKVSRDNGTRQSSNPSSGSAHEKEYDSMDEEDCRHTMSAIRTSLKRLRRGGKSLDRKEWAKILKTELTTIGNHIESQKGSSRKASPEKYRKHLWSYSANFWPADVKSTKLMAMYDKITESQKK

`Cc1noc(C)c1CNC(=O)c1ccc(NC2CC2)nc1`: the Percent Effect in assay [1] is -5.61%; in assay [2] it was 5.26%; in [3], -12.2%; in assay [4] it was 12.7%; with Trypanosoma cruzi it was 7.94%; in assay [5] it was -2.52%. The Percent Effect was -0.0846% in assay [6]; 3.38% in the assay filed under Homo sapiens; 7.39% in assay [7]; 25.9% in [8]; -5.7% in assay [9].
Regarding `Cc1nc(CN2CCc3cncnc3C2)oc1C`, the Percent Effect in [1] was -0.217%; in [2], 2.74%; in assay [3], -102%; in [4], 7.08%; in the assay with Trypanosoma cruzi, 5.09%; in [5] it was 16.8%. Besides, the Percent Effect in assay [6] is 3.55%; in the assay filed under Homo sapiens, 2.92%; in assay [7] it was 2.15%; in [8] it was 12.5%; in [9], -7.36%.
`CC(C)(C)c1ccc(C2(C(=O)NCCS(N)(=O)=O)CC2)cc1`: the Percent Effect is -3.83% in assay [1]; 10.4% in [2]; 1.16% in assay [3]; 8.65% in assay [4]; 3.25% in the assay on Trypanosoma cruzi; -422% in assay [5]. Also, the Percent Effect is 8.98% in [6]; 10.7% in the assay listed under Homo sapiens; 3.23% in [7]; 11.1% in [8]; -4.35% in assay [9].
Turning to `Cc1nn(CC(C)C)c(N(C)C)c1CNCc1cccnc1N(C)C`, the Percent Effect was -4.49% in [1]; 5.41% in [2]; -8.59% in assay [3]; 3.17% in assay [4]; -9.34% in the assay with Trypanosoma cruzi; -6.41% in [5]. The Percent Effect in [6] was 7.75%; in the assay listed under Homo sapiens, 6.14%; in assay [7] it was 1.48%; in assay [8] it was 3.7%; in [9] it was -5.66%.
Regarding `COc1ccc(CCNC(=O)C2CCC(Cn3cnnn3)CC2)cc1` (stereo unspecified), the Percent Effect in assay [1] was -1.81%; in assay [2], 1.33%; in assay [3], 15.9%; in assay [4], 3.74%; with Trypanosoma cruzi, -1.38%; in assay [5], -5.81%. Besides, the Percent Effect in assay [6] was 5.18%; in the assay filed under Homo sapiens, -2.49%; in assay [7], 5.29%; in [8], 2.56%; in [9] it was -1.04%.
For `COc1cccc(CN2CCCC(Nc3cccc(F)c3)C2)c1O` (stereo unspecified), the Percent Effect in assay [1] is -5.42%; in [2], 10.8%; in [3] it was -4%; in [4] it was 18.7%; with Trypanosoma cruzi it was 7.33%; in [5], 2.23%. Besides, the Percent Effect in assay [6] is 5.24%; in the assay listed under Homo sapiens, 0.464%; in assay [7], 3.23%; in assay [8] it was 11.1%; in assay [9], -12.4%.
For `CN(Cc1ccco1)Cc1ccccc1CNC(=O)c1ccncc1`, the Percent Effect in assay [1] is -4.48%; in assay [2], 5.41%; in assay [3], 13.1%; in assay [4] it was 4.84%; in the assay on Trypanosoma cruzi, 0.386%; in [5], 0%. Moreover, the Percent Effect in assay [6] was 12.8%; in the assay listed under Homo sapiens, -3.63%; in assay [7] it was 2.65%; in [8], 4.88%; in assay [9], -2.3%.
`CCC(=O)N1CCCC1c1nccnc1Nc1ncccn1` (stereo unspecified): the Percent Effect in assay [1] was 0.559%; in [2], -6.76%; in [3] it was 18.4%; in assay [4], 0.16%; in the assay on Trypanosoma cruzi it was -2.57%; in assay [5] it was -0.232%. For the same compound, the Percent Effect in assay [6] is -6.24%; in the assay filed under Homo sapiens, -9.16%; in assay [7], 1.07%; in assay [8] it was -3.9%; in assay [9], -6.85%.
As for `COCCN1CCC(CNC(=O)C2(c3cccc(C)c3)CC2)CC1`, the Percent Effect in [1] is -2.68%; in [2], 3.8%; in [3], 0.953%; in assay [4], 1.27%; in the assay on Trypanosoma cruzi it was -4.82%; in assay [5] it was 2.8%. The Percent Effect in assay [6] was 0.172%; in the assay listed under Homo sapiens, 7.85%; in assay [7] it was 1.04%; in [8], 2.53%; in assay [9], -25%.
Regarding `CCn1cc(NC(=O)NCC2(N3CCOCC3)CCSC2)cn1` (stereo unspecified), the Percent Effect was -1.63% in [1]; 13.5% in assay [2]; 2.58% in assay [3]; 16.6% in [4]; 1.74% in the assay with Trypanosoma cruzi; 13.8% in assay [5]. Besides, the Percent Effect in assay [6] was 17.2%; in the assay filed under Homo sapiens, -1.24%; in [7], 6.88%; in assay [8] it was 7.32%; in assay [9], -4.92%.
As to `CC(=O)N1CCC(c2nccnc2Oc2ccccc2)CC1`, the Percent Effect was -6.13% in [1]; 4.05% in [2]; 4.17% in [3]; -0.964% in [4]; -6.32% in the assay with Trypanosoma cruzi; -3.02% in assay [5]. Moreover, the Percent Effect in assay [6] stood at 4.06%; in the assay filed under Homo sapiens it was 13.5%; in assay [7] it was 2.15%; in assay [8], 1.3%; in assay [9], 11.4%.
